Assay [1] can be described thus: qHTS assay to identify aromatase inhibitors - cell viability counter screen (AID 743084).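 Further: cells stimulated with testosterone during compound exposure; nearly all actives have a fitted effect of over 55% in size.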 Further: potency means the concentration at half of the fitted maximal effect. Particulars: MCF-7 aro ERE viability, CellTiter-Fluor, 24 h; series mostly up to 70.3 µM.
In assay [2] the target is Aryl hydrocarbon receptor (Homo sapiens) (UniProt P35869). In words: qHTS assay to identify small molecule that activate the aryl hydrocarbon receptor (AhR) signaling pathway (AID 743085). Further: nearly all actives have a fitted effect of over 15% in size. Further: potency means the concentration at half of the fitted maximal effect.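 On activation: HG2L7.5c1 human HepG2 liver cells with stably integrated DRE-driven firefly reporter.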 Conditions: HepG2 AhR-luc (HG2L7.5c1), luciferase, 24 h; series mostly up to 70.3 µM. The method in brief: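 Steps: seed HepG2-AhR-luc cells; allow 5 h at 37C; pin-transfer test compound or vehicle; incubate 24 h at 37C; add viability dye (30 min, 37C) and read fluorescence; add luciferase substrate (30 min, RT) and read luminescence.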
Chain of Aryl hydrocarbon receptor (Homo sapiens) (P35869 whole entry, looked up): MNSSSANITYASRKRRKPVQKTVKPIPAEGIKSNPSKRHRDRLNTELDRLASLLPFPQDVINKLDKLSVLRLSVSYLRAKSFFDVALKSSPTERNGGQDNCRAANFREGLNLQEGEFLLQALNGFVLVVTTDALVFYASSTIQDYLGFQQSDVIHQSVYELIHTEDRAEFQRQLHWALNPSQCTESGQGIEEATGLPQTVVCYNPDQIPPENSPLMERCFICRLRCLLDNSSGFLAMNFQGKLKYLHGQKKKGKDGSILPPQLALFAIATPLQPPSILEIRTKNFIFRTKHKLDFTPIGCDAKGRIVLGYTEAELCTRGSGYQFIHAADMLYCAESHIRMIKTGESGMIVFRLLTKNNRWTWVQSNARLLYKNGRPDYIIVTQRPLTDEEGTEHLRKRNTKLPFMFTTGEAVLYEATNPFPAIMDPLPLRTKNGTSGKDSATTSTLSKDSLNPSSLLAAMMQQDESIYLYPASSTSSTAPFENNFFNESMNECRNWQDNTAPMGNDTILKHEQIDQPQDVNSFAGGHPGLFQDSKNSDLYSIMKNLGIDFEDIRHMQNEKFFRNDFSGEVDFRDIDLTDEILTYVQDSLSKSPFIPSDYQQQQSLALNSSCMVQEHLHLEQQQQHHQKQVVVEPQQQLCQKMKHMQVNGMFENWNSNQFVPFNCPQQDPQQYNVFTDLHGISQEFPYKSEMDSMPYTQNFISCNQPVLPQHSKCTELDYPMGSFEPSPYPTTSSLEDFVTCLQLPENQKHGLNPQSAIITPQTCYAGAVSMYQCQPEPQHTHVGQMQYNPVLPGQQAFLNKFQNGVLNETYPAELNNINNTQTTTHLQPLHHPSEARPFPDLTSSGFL

Assay [3] can be described thus: qHTS assay to identify small molecule that activate the aryl hydrocarbon receptor (AhR) signaling pathway - cell viability counter screen (AID 743086). Further: nearly all actives have a fitted effect of over 45% in size. Further: potency means the concentration at half of the fitted maximal effect. Particulars: HepG2-AhR-luc viability, CellTiter-Fluor, 24 h; series mostly up to 70.3 µM. The method, boiled down:
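HepG2-AhR-luc (HG2L7.5c1) cells, 4000/well, treated 24 h at 37 C with compound; viability measured as CellTiter-Fluor fluorescence after 30 min in the same wells as the luciferase read.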

Assay [4] concerns the target Peroxisome proliferator-activated receptor gamma (Homo sapiens) (UniProt P37231). In words: qHTS assay to identify small molecule antagonists of the peroxisome proliferator-activated receptor gamma (PPARg) signaling pathway (AID 743191; calls by dose curve; further: nearly all actives have a fitted effect of over 30% in size; further: potency means the concentration at half of the fitted maximal effect). Conditions: HEK293H PPARg-UAS-bla, beta-lactamase ratio, antagonist, 17 h; series mostly up to 62.6 µM. The method, boiled down: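 GeneBLAzer PPARg UAS-bla HEK293H cells, 5 h post-plating, exposed to compounds 17 h at 37C. LiveBLAzer B/G FRET substrate added for 1 h at room temperature; beta-lactamase reporter read by fluorescence intensity.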

Assay [5] is described as follows: qHTS assay for small molecule agonists of the antioxidant response element (ARE) signaling pathway - cell viability counter screen (AID 743203; calls by dose curve; further: nearly all actives have a fitted effect of over 55% in size). Particulars: ARE-bla HepG2 viability, CellTiter-Glo luminescence, 16 h; series mostly up to 73.3 µM. The method in brief:
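Viability counter screen: stably transfected ARE-bla HepG2 line, 16 hrs compound exposure at 37C/5% CO2, ATP-based CellTiter-Glo luminescence measured in the reporter wells.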

A short description of assay [6]: qHTS assay for small molecule activators of the heat shock response signaling pathway (AID 743210; active means well fitted activation curve with a large enough effect in the signal ratio in the repeat runs, with a control signal flat, not every such curve was filed as active; the % refers to the signal ratio;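 further: HeLa cells with beta-lactamase reporter driven by heat shock elements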). Particulars: HeLa HSE-bla reporter, beta-lactamase ratio, 5 h; series mostly up to 62.6 µM. The method, boiled down:
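Beta-lactamase reporter read-out: FRET substrate fluorescence after 2.5 h at RT, following 5 h compound treatment at 37 C of HeLa cells carrying HSE-driven bla reporter; quantitative HTS format.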

Assay [7] in a line: qHTS assay to identify small molecule antagonists of the peroxisome proliferator-activated receptor gamma (PPARg) signaling pathway - cell viability counter screen (AID 743194). Further: nearly all actives have a fitted effect of over 55% in size. Conditions: PPARg-bla HEK293H viability, CellTiter-Glo luminescence, 17 h, co-treated with 50 nM rosiglitazone; series mostly up to 62.6 µM. The method in brief:
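Cytotoxicity counter screen in PPARg-bla HEK293H cells, same wells as reporter assay. Compounds plus 50 nM rosiglitazone (final) for 17 h at 37 C, then viability read by CellTiter-Glo luminescence.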

The nature of assay [8]: qHTS assay for small molecule agonists of the antioxidant response element (ARE) signaling pathway (AID 743202; active means well fitted activation curve with a large enough effect in the signal ratio in the repeat runs, not every such curve was filed as active; the % refers to the signal ratio; further: potency means the concentration at half of the fitted maximal effect). Particulars: HepG2 ARE-bla reporter, beta-lactamase FRET, 16 h; series mostly up to 73.3 µM. The method, boiled down: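 HepG2 ARE-bla reporter line, 2,000 cells/well; 5 h preincubation 37 C/5% CO2; compound (DMSO) 16 h 37 C; B/G FRET substrate 2 h RT; fluorescence intensity.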

Assay [9] in a line: qHTS assay for small molecule activators of the heat shock response signaling pathway - cell viability counter screen (AID 743209). Further: nearly all actives have a fitted effect of over 50% in size. Particulars: HSE-bla HeLa viability, CellTiter-Glo luminescence, 5 h; series mostly up to 62.6 µM. The method in brief: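 Viability of HSE-bla HeLa cells is measured with CellTiter-Glo in the wells already used for the reporter read. Compound exposure lasts 5 h at 37 C, and luminescence is read after 30 min at room temperature.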

Assay [10] addresses Peroxisome proliferator-activated receptor gamma (Homo sapiens) (UniProt P37231). Kind of assay: qHTS assay to identify small molecule agonists of the peroxisome proliferator-activated receptor gamma (PPARg) signaling pathway (AID 743094; active means well fitted activation curve with a large enough effect in the signal ratio in the repeat runs, not every such curve was filed as active; the % refers to the signal ratio). Conditions: HEK293H PPARg-UAS-bla, beta-lactamase FRET ratio, 17 h; series mostly up to 57 µM. The method, boiled down:
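Reporter activation was scored by fluorescence of cleaved LiveBLAzer B/G substrate (1 h, room temperature) in PPARg-bla HEK293H cells previously treated 17 h at 37C with DMSO-dissolved compounds.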

The structures appear in SMILES notation. Inconclusive results are not listed. Active and inactive are the calls of the source. Unless noted, the call rests on the fitted dose curve; in most records, active means well fitted curve in the direction sought with a large enough effect in the repeat runs; inconclusive means weak or mixed curves; inactive means no such curve, though single readings can be large; an effect the other way counts as inactive or inconclusive.

Chain of Peroxisome proliferator-activated receptor gamma (Homo sapiens) (P37231 whole entry, looked up): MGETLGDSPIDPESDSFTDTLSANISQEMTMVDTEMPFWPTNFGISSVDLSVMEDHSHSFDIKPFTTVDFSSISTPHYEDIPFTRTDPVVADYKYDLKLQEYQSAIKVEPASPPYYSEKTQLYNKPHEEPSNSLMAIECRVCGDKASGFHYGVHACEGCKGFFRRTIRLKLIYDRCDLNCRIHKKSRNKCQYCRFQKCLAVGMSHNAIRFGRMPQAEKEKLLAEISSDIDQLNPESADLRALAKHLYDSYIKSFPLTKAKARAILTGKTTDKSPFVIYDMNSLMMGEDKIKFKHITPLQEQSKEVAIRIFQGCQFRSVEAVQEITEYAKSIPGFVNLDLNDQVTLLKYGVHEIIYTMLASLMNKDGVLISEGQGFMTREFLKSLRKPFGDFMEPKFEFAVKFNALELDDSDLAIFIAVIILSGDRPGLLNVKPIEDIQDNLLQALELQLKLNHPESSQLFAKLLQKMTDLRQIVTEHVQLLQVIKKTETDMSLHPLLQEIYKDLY

On to `Cc1nccn1-c1ccc(Sc2cccc(C3(C(N)=O)CCOCC3)c2)cc1`, for which the Potency entry in assay [1], in assay [2], in [3], in assay [4], in assay [5] and in assay [6] was “inactive” throughout.
For `Cc1cc(OI)c(C(C)C)cc1-c1cc(C(C)C)c(OI)cc1C`, the Potency result in [1], in [2], in [3], in assay [7], in [8] and in [5] was “inactive” in each case. In addition, the Potency result in assay [9] is “inactive”.
As to `CC(=O)Oc1ccc2c(c1)CC[C@@H]1[C@@H]2CC[C@]2(C)[C@@H](O)CC[C@@H]12`, the Potency result in [1], in [2], in [3], in [10], in assay [7] and in [5] was “inactive” throughout. Also, the Potency entry in assay [9] and in [6] was “inactive” in each case.
Consider `CNC(=O)N(c1ccccc1)c1ccccc1`, for which the Potency result in [1], in assay [2], in assay [3], in [10], in [5] and in assay [9] was “inactive” in each case. Besides, the Potency result in assay [6] was “inactive”.
As to `O=c1[nH]c2ccc(S(=O)CCN3CCC(Cc4ccc(F)cc4)CC3)cc2o1` (stereo not drawn), the Potency result in [1], in assay [2], in assay [3], in [7], in assay [5] and in assay [9] was “inactive” each time. Further, the Potency entry in assay [6] was “inactive”.
In the case of `CCOC(=O)[C@@H](C)Oc1ccc(Oc2nc3ccc(Cl)cc3o2)cc1`, the Potency entry in assay [1], in assay [2], in assay [3], in assay [10], in assay [7] and in assay [5] was “inactive” throughout. Also, the Potency result in assay [9] and in [6] was “inactive” in each case.
Regarding `COc1cc2c(cc1OC)-c1cc(=Nc3c(C)cc(C)cc3C)n(C)c(=O)n1CC2`, the Potency in assay [1] was 26.6 µM (active); in assay [2] it was 1.33 µM (active); in assay [3], 29.8 µM (active); in assay [4] it was 13.3 µM (active). Also, in [9], the Potency result is “inactive”.
As for `CC(C)c1nnc2ccc(-c3ocnc3-c3cc(F)ccc3F)cn12`, the Potency entry in assay [1], in assay [2], in assay [3], in [10], in [7] and in assay [5] was “inactive” throughout. For the same compound, the Potency result in [9] and in [6] was “inactive” throughout.
With `Cc1oc(C)c(C(=O)Nc2ccccc2)c1C`, the Potency result in assay [1], in assay [3], in assay [7], in assay [5], in [9] and in [6] was “inactive” throughout. Besides, the Potency is 24.3 µM (active) in assay [2] and 24.5 µM (active) in assay [4].
`CCOC(=O)/C=C/C(=O)O`: the Potency result in assay [1], in assay [2], in assay [3], in assay [10], in assay [7] and in [5] was “inactive” each time. Further, the Potency entry in [6] was “inactive”. In assay [8], the Potency was 9.69 µM (active).
With `O=C(O)C(Cc1cc(I)c(O)c(I)c1)c1ccccc1` (stereo not drawn), the Potency result in assay [1], in [2], in assay [3], in assay [7], in assay [8] and in assay [5] was “inactive” throughout. In [6], the Potency entry was “inactive”. The Potency in assay [4] is 37.6 µM (active).
On to `Oc1ccc(Nc2ccccc2)cc1`, for which the Potency result in assay [1], in assay [2], in assay [3], in [5] and in assay [6] was “inactive” throughout. Also, the Potency was 19.5 µM (active) in assay [4] and 27.3 µM (active) in [8].
As to `Cc1cc(O)c(C(C)C)cc1Cl`, the Potency result in [1], in [2], in [3], in assay [7], in [8] and in [5] was “inactive” in each case. Besides, the Potency result in assay [9] and in assay [6] was “inactive” in each case.
For `Cc1cc(O)c2c(O)c3c(O)cccc3cc2c1`, the Potency entry in [1], in assay [3], in assay [7], in assay [5], in assay [9] and in assay [6] was “inactive” each time. The results for the Potency in assay [2] and in assay [8] were 2.66 µM (active) and 11.9 µM (active), respectively.
Take `CNC(=S)NC`: the Potency entry in assay [1], in assay [2], in assay [3], in assay [4], in assay [5] and in [9] was “inactive” each time. The Potency entry in assay [6] was “inactive”.
As for `CCC1(C)CC(=O)NC1=O` (stereo not drawn), the Potency entry in [1], in [3], in assay [10], in assay [4], in [8] and in [5] was “inactive” each time. The Potency entry in assay [9] and in [6] was “inactive” in each case.

The record behind these values is PubChem BioAssay (Tox21).
